Source: PubChem BioAssay AID1159580 (chemical genetic matrix, 2015)
Out of some 5,500 compounds screened, about 2,000 (36%) were called active. Another 18% or so got no clear call; they are omitted. No stated cut-off is given here; in the data, active means normalized growth mostly below about 0.91 (no sharp cut-off); inconclusive means no clear call, values can overlap the other calls; inactive means mostly above about 0.92. The list shows a part of the results.

Experiment: chemical genetic growth profiling, strain panel (AID 1159580);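 further: tested at 20 µM; growth read once vehicle control cultures reached saturation at 30 °C; 1 = growth at the plate median or of vehicle wells; lower values mean less growth of the strain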
Conditions: S. cerevisiae deletion strains, growth OD

Measured: normalized growth

COc1ccc(-c2cc(=O)c3c(OC)cccc3o2)cc1
inactive: locus YBR021W, strain FUR4, active compounds read low 0.978 | locus YBR229C, strain ROT2, active compounds read low 1.04 | locus YCL029C, strain bik1, active compounds read low 1.05 | locus YDL035C, strain GPR1, active compounds read low 1.03 | locus YDL074C, strain BRE1, active compounds read low 1.09 | locus YDL101C, strain DUN1, active compounds read low 1.03 | locus YDL185W, strain tfp1, active compounds read low 1.02 | locus YDL192W, strain arf1, active compounds read low 1.06 | locus YDR101C, strain arx1, active compounds read low 1.01 | locus YDR162C, strain NBP2, active compounds read low 1.05 | locus YDR318W, strain mcm21, active compounds read low 1.03 | locus YDR388W, active compounds read low 1.04 | locus YDR502C, strain sam2, active compounds read low 1.01 | locus YER110C, active compounds read low 1.02 | locus YER155C, strain BEM2, active compounds read low 1.03 | locus YER167W, strain BCK2, active compounds read low 1.04 | locus YGL078C, strain dbp3, active compounds read low 0.944 | locus YGL086W, strain mad1, active compounds read low 1.01 | locus YGL248W, strain PDE1, active compounds read low 1.05 | locus YGR135W, strain pre9, active compounds read low 1 | locus YGR252W, strain gcn5, active compounds read low 0.89 | locus YHR079C, strain IRE1 (second series), active compounds read low 1.02 | locus YHR094C, strain hxt1, active compounds read low 1.01 | locus YHR129C, strain ARP1, active compounds read low 1.06 | locus YHR200W, strain rpn10, active compounds read low 1.04 | locus YIL066C, strain RNR3, active compounds read low 1.06 | locus YIL073C, strain SPO22, active compounds read low 1.11 | locus YIL125W, strain kgd1, active compounds read low 1.04 | locus YIR030C, strain dcg1, active compounds read low 1.05 | locus YJL095W, strain BCK1, active compounds read low 1.1 | locus YJL134W, strain LCB3, active compounds read low 1.04 | locus YJL168C, strain set2, active compounds read low 1.03 | locus YJL187C, strain SWE1 (second series), active compounds read low 1.03 | locus YJR043C, strain POL32, active compounds read low 1.04 | locus YJR075W, strain HOC1, active compounds read low 1.06 | locus YKL009W, strain mrt4, active compounds read low 0.911 | locus YKL068W, active compounds read low 1.02 | locus YKL085W, strain MDH1 (second series), active compounds read low 1.04 | locus YKL085W, strain MDH1, active compounds read low 1.04 | locus YKR001C, strain vps1, active compounds read low 1.09 | locus YLR039C, strain RIC1, active compounds read low 1.28 | locus YLR058C, strain SHM2, active compounds read low 1.03 | locus YLR102C, strain apc9, active compounds read low 1.02 | locus YLR262C, strain YPT6, active compounds read low 1.21 | locus YLR268W, strain sec22, active compounds read low 1.02 | locus YLR371W, strain rom2, active compounds read low 1.06 | locus YLR418C, strain cdc73, active compounds read low 1.12 | locus YML016C, strain PPZ1, active compounds read low 1.05 | locus YML032C, strain rad52, active compounds read low 0.998 | locus YML124C, strain tub3, active compounds read low 1.03 | locus YMR078C, strain ctf18, active compounds read low 1.03 | locus YMR223W, strain ubp8, active compounds read low 1.01 | locus YMR307W, strain GAS1, active compounds read low 1.22 | locus YNL067W, strain RPL9B, active compounds read low 1.04 | locus YNL153C, strain GIM3, active compounds read low 1.02 | locus YNL233W, strain BNI4, active compounds read low 1.08 | locus YNL250W, strain rad50, active compounds read low 1.05 | locus YNL271C, strain bni1, active compounds read low 1.04 | locus YNL298W, strain CLA4, active compounds read low 0.98 | locus YNL307C, strain MCK1, active compounds read low 1.03 | locus YNL322C, strain KRE1, active compounds read low 1.04 | locus YNR052C, strain pop2, active compounds read low 1.01 | locus YOL006C, strain TOP1, active compounds read low 1.25 | locus YOL012C, strain htz1 1.26 | locus YOL147C, strain pex11, active compounds read low 1.03 | locus YOR061W, strain CKA2, active compounds read low 1.05 | locus YOR069W, strain VPS5, active compounds read low 1.04 | locus YOR136W, strain idh2, active compounds read low 1.03 | locus YOR144C, strain elg1, active compounds read low 1.01 | locus YOR184W, strain ser1, active compounds read low 1.01 | locus YOR316C, strain cot1, active compounds read low 1.02 | locus YPR119W, strain clb2, active compounds read low 1.05 | locus YPR141C, strain kar3, active compounds read low 1.05 | locus YPR163C, strain tif3, active compounds read low 1.02 | locus YPR167C, strain met16, active compounds read low 1.02 | strain wtn01, active compounds read low 1.01
